# In the supplement of paper PMC6555819:
# Assays:
# Assay in all cases: PBM binding z-score (relative to random genomic background probes); higher = stronger binding; sequences stand for … in GC…GCGATTGACAGCGTAGAATGAAGG
# [1] = tested on: FXR:RXRa (NR concentration 270 nM, RXRa partner concentration 90 nM)
# Summary of the method: (§1)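 Antibodies against each partner of ligand-free nuclear receptor dimers (one per run) detected binding on custom Agilent 4×180K protein-binding microarrays after 1 h incubation. The double-stranded probes had 34-nt variable regions carrying direct-repeat seeds, single-nucleotide variants, half-site ablations and random human genomic background sequences. Binding z-scores, from regression-normalized fluorescence, use the random background probes as reference.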
# [2] = tested on: LXRa:RXRa (NR concentration 270 nM, RXRa partner concentration 90 nM)
# Summary of the method: as §1
# [3] = tested on: LXRa homodimer (NR concentration 270 nM)
# Summary of the method: as §1
# [4] = tested on: LXRb:RXRa (NR concentration 270 nM, RXRa partner concentration 90 nM)
# Summary of the method: as §1
# [5] = tested on: LXRb homodimer (NR concentration 270 nM)
# Summary of the method: as §1
# [6] = tested on: PPARa:RXRa (NR concentration 270 nM, RXRa partner concentration 90 nM)
# Summary of the method: as §1
# [7] = tested on: PPARg:RXRa (NR concentration 180 nM, RXRa partner concentration 90 nM)
# Summary of the method: as §1
# [8] = tested on: PPARg:RXRa 270nM:90nM, anti-RXR (NR concentration 270 nM, RXRa partner concentration 90 nM)
# Summary of the method: as §1
# [9] = tested on: PPARg:RXRa 30nM:10nM, anti-RXR (NR concentration 30 nM, RXRa partner concentration 10 nM)
# Summary of the method: as §1
# [10] = tested on: PPARg:RXRa 90nM:30nM, anti-RXR (NR concentration 90 nM, RXRa partner concentration 30 nM)
# Summary of the method: as §1
Sequence,PBM binding z-score [1],PBM binding z-score [2],PBM binding z-score [3],PBM binding z-score [4],PBM binding z-score [5],PBM binding z-score [6],PBM binding z-score [7],PBM binding z-score [8],PBM binding z-score [9],PBM binding z-score [10]
CGTACTAGGTCAAGGACAGTGAATCTCCGCACGC,3.26,2.36,0.318,1.61,0.134,3.93,6.37,5.52,2.99,4.86
ACTAGTTGGTCAGCTGAGGTCTCACACAATTCGG,0.132,-0.314,-0.301,-0.188,-0.19,0.142,0.384,0.246,-0.202,0.00207
TAGCCTAGGTCAGATCGGGCCAGTGTACGCTATA,1.85,0.96,-0.454,0.525,-0.897,1.49,0.36,0.761,-0.533,-0.134
GATACAGGGTCAGCTAGAGGCCAGCGTATGGAAA,4.35,2.75,-0.301,2.11,-1.03,4.37,3.18,3.49,0.694,1.92
TAGCCTAGGTCATGGGACAGTATACCACGCGAAC,5.01,3.4,0.47,3.01,0.331,4.29,3.92,3.74,1.14,2.55
GCTCGGAGTACAAGGTCAGAGCTTTGTCCGTAGA,1.17,1.6,0.0814,1,-0.761,2.17,0.501,1.48,-0.171,0.497
CCAGACAGGTGAAAGCTAACTCAGTCTGGTACGC,-0.364,-0.206,-0.559,-0.0941,-0.593,0.302,0.368,-0.0659,-0.35,-0.285
CCGACTGGGGCATAAGGTTACCATCAGCCAGCCC,0.308,1.43,-0.15,0.516,-1.51,1.9,2.3,2.99,1.18,2.32
CTCGAAAGGTCGTGCTCAGGTGGGTATACCAAAC,5,3.41,0.337,3.41,0.396,4.5,2.17,3.18,0.828,1.96
CTACCAAGGTGAACAAAGTCGTTGATTACTATTC,0.425,0.395,-0.0192,0.749,-0.488,1.01,0.314,0.548,0.192,0.308
ACTGACAGGTGATGAAGGTAACTCAGGCTATCAT,-0.15,-0.398,-0.445,-0.455,-0.408,-0.0489,0.472,0.0848,0.0417,0.219
GGAACGAGGACATTCGAGTTGATAGCATGGCGAT,0.116,-0.183,-0.644,-0.72,-0.703,-0.304,0.664,-0.0182,-0.118,-0.155
CAAACTAGGTCTAGAGGTCAAAGTCCGCTTCCCG,4.99,5.78,5.83,4.86,1.55,5.14,5.12,5.9,4.3,5.99
GCTAGCAGGCCATTAGGGTCACTCAATGACGGGC,1.78,1.35,-0.158,1.47,-0.982,2.54,1.2,1.3,-0.267,0.446
CATTCAGGGTCAGCTAGGCCAGAGTAGGGACGGC,5.24,4.08,0.181,2.92,1.42,4.82,3.87,3.94,1.29,2.81
CCTCACGGGTCACGAGGTTATAGCACGACGAGCG,6.54,4.19,0.232,3.64,-0.109,5.59,6.23,5.68,2.34,4.25
ATCTCTAGGTAACAAGTTCAGTGACAGAGAGGAC,0.767,0.889,0.72,0.57,0.85,1.52,1.61,2.21,0.948,1.88
GCTAGCAGGCCATTTGGGTAACTCAATGACGGGC,-0.758,-0.699,-0.371,-0.899,-0.88,-0.267,0.519,-0.594,-0.844,-0.634
TCTATTTGGTCAAAGGTCACACACTCGAAATGCG,6.32,5.68,4.22,5.83,3.24,6.7,10.6,9.27,9.35,10.1
AGAACGAGGGCAAAGAGTTGATAGCACGGGTGGC,0.422,0.331,-0.368,-0.152,-0.712,1.78,1.8,2.07,0.549,1.55
CGGCAAAGTTCAACTAAGGTAACGTAAAGCACGC,7.42,5.93,2.94,3.99,1.22,5.03,4.7,5.19,1.6,3.81
GATACAGGGTCAGCTAGCGGCCAGAGTATGGAAA,4.95,2.67,-0.847,2.34,-0.774,4.56,3.77,3.29,0.52,2.01
CAAACTAGGTCAAAGAGGTCAAAGTCCGTGCGTA,6.71,6.33,6.39,5.91,2.23,6.17,8.55,7.69,6.36,7.64
CCTAGCAGGCCAATCTGGGGCACTCAAGGCTTGA,-0.393,-0.285,-0.624,-0.768,-1.24,0.967,0.549,0.547,-0.732,-0.289
GCTGCTAGGTCAGGTTGGTCCGCTAACGGGTACG,1.45,0.788,-0.309,0.439,0.221,1.46,0.195,0.764,-0.421,0.25

Sequence,PBM binding z-score [1],PBM binding z-score [2],PBM binding z-score [3],PBM binding z-score [4],PBM binding z-score [5],PBM binding z-score [6],PBM binding z-score [7],PBM binding z-score [8],PBM binding z-score [9],PBM binding z-score [10]
AGAATGAGGTTAAGAGCAGGGAAACAGAATACAT,2.07,1.9,-0.281,1.52,-0.266,3.4,1.98,2.15,0.589,1.22
ATCGAAAGGTCGAGGTGAGTATGGAGAAAGGGAA,3.95,3.28,-0.073,2.56,0.624,4.45,3.02,3.6,1.01,2.39
GAACCAAGGTGAATAGGTCGTTGATGAGTAGGCG,0.855,0.803,-0.0902,0.55,-0.922,2.46,1.74,1.97,0.275,1.25
CGTCCAAGGTCATAGGAGGTCAGTGTAGACAGAT,7.58,7.26,4.98,6.27,1.28,5.83,5.64,5.77,2.31,4.68
CCTATCAGGCCAATCTGGGTCACTCAAGGCTTGA,0.68,1.71,-0.155,1.02,0.106,3.29,2.26,2.47,0.43,1.76
CCTGCTAGGTCGATGGTCAGCTAAAGCAGCTCGC,-0.156,-0.179,-0.637,-0.279,-0.599,0.0378,0.232,1.43,-0.649,0.713
TAGCCTAGGTCATTTAGGGGCCAGTATAGAAAGC,4.42,4.04,0.996,3.09,1.69,3.41,1.46,2.15,0.169,1.49
GTACCAAGGCGAATAGGTCGTTGATGAGTAGGCG,-0.145,-0.392,-0.286,-0.382,-0.895,0.351,0.461,-0.0926,-0.512,-0.516
AGAATGAGGTTATTAAGATCCGGGAATTGCGGTC,1.33,2.41,-0.0229,1.24,-0.217,2.49,1.06,1.15,0.0449,0.869
TCTAGTTGGTCAAAGGTCACATACTCGAAATGCG,5.54,5.66,3.58,5.2,2.28,6.24,10.8,9.78,9.93,11.1
CGTCCAAAGTCAAGGTCAGTGAAAGAGACTCGAA,2.34,2.12,0.643,1.74,0.209,2.8,0.614,1.04,0.0766,0.615
CCGACTGGGGCAAAGGTTACCGTACTCAGTACGA,1.69,1.59,-0.472,1.95,-1.15,5.78,10.6,9.35,9.56,9.91
TCGAGTAGGTTAGGGGAATTCAGAATGGCGTCGA,-0.0318,-0.209,-0.147,0.224,-0.435,0.565,0.159,1.02,1.11,1.18
CCGACTGGGGCCTAAGGTTACCATAAGCCAGCCC,0.328,1.58,-0.169,0.716,-1.28,1.26,0.941,2.51,0.0484,1.11
CCTTACGGGTCAAGGATATAGCACGGGTGGTACG,4.77,2.96,0.0404,2.45,-0.392,4.52,3.82,3.92,1.14,2.66
GCTAGCAGGCAATTTGGGTCACTCAATGACGGGC,0.195,0.398,-0.578,0.171,-0.943,2.23,0.983,0.964,-0.305,0.409
TCTAGTTGTTCACGGAGGTCACACACGACGGGTA,2.82,3.29,2.83,3.17,0.94,3.66,1.84,2.89,3.43,3.07
TCTGCTAGGTCAGTTGTTCAGCTAACGAGCTGCC,0.697,0.0799,-0.424,0.213,0.398,1,-0.335,1.24,1.28,1.21
CGTCAAAGTACAAGGTAACGTAACAGAAAGCAGC,0.052,-0.143,-0.279,0.0117,-0.288,0.136,0.969,0.307,0.31,0.0776
CGTCCAAGGTCATAGGAGGACAGTGAAGACAGAT,7.15,6.2,1.35,4.45,0.52,5.39,4.71,4.97,1.81,3.56
TAGCCTAGGTCATGCGGGCCAGTAGAGTGTCGGC,4.11,3.32,-0.00774,1.64,-0.216,3.58,1.91,2.64,0.154,1.57
ATCTCTAGGTAAAAGTTCGGTGAATCCCGAGGAT,0.161,0.141,0.132,0.00747,0.757,2.68,5.39,6.18,4.88,6.61
CCTTACGGGTCACTGACACGTTATAGCATTTGGA,5.87,3.87,0.355,3.38,0.0224,5.4,4.48,4.55,1.45,3.25
CGAACTAGGTCATCCAGGACAGTGCATACATTGA,4.36,2.32,0.87,2.15,0.0357,4.85,7.67,6.47,3.97,5.85
